# High-throughput results: PubChem, National Center for Advancing Translational Sciences (NCATS)
# HP1b chromo inh: HP1-beta chromodomain-methylated histone interaction inhibition; AID 540317; AlphaScreen HP1-beta / biotin-H3K9me3 peptide binding; P83916; Potency, µM (series often up to 114 µM), usual class: inhibitors; 390,000 tested, 0.56% active; note: nearly all actives have a fitted effect of over 70% in size
# Target sequence (P83916 whole entry, looked up): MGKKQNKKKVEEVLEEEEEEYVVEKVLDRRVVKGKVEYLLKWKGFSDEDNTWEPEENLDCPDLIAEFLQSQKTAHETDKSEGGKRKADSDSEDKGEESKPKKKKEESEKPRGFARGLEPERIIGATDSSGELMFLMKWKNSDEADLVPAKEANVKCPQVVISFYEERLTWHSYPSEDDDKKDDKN
#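 Compound inhibition of the preformed complex between 50 nM HP1-beta and 50 nM biotinylated H3K9me3 peptide was read by AlphaScreen. Buffer was PBS pH 7.4 with 0.01% Tween-20. Incubations ran 30 min at room temperature, with 10 ug/mL donor/acceptor beads.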
# Six1-Eya2 inh: inhibitors of human Six1/Eya2 interaction. AlphaScreen GST-Six1/His-Eya2 binding, biochemical; active compounds read low. activity change, % (concentration not given with the values). 360,000 tested, 0.56% active. AID 651725; in the data active = activity change below about -65%; inconclusive = mostly about -30% to -63%
#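 AlphaScreen with GST-Six1 and His-Eya2 (5X mix: 250 nM and 500 nM), glutathione donor and nickel acceptor beads; buffer 50 mM Tris pH 8.0, 300 mM NaCl, 1 mM TCEP; 1 h at 37 C in the dark.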
# CtBP-E1A blk: inhibitors of CtBP/E1A interaction | AlphaScreen GST-E1A/His-CtBP binding, 1536-well; active compounds read low | activity change, % (test concentration not listed) | 340,000 tested, 0.49% active | AID 651724; in the data active = activity change below about -65%; inconclusive = mostly about -30% to -63%
#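 Protein mix (5X: 125 nM each GST-E1A, His-CtBP) was incubated with pinned compound 2 h at 37 deg C in dark, in 50 mM Tris pH 8.0 buffer with 300 mM NaCl. Glutathione donor and nickel acceptor beads followed; AlphaScreen signal read after 1 h.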
# BAZ2B inh: BAZ2B (human) inhibition; 360,000 tested, 4.4% active; Q9UIF8; Potency, µM (top dose mostly 114 µM), actives largely listed as inhibitors; AlphaScreen BAZ2B-H3K14Ac peptide displacement; AID 504333; note: nearly all actives have a fitted effect of over 60% in size
#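 AlphaScreen displacement of biotin-H3(5-23)K14Ac peptide (50 nM final) from BAZ2B (50 nM final) in PBS pH 7.4, 0.01% Tween-20; complex preformed 30 min RT, then compounds (top 110 uM) 30 min RT, beads 20 min dark.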
# G9a block: G9a (human) methyltransferase inhibition. Q96KQ7. G9a H3K9 monomethylation, AlphaScreen, 2 h. Potency, µM (doses to about 102 µM), usual class: inhibitors. 350,000 tested, 8.8% active. AID 504332; note: nearly all actives have a fitted effect of over 75% in size
# Target sequence (Q96KQ7 913-1193 limits assumed): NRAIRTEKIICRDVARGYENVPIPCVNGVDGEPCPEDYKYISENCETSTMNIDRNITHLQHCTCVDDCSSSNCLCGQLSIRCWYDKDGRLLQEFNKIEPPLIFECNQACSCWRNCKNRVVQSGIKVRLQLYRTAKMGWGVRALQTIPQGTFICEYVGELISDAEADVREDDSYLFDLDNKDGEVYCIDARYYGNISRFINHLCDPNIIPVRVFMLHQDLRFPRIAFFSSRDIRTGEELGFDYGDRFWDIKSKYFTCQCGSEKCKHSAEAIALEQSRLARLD
#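 Quantitative HTS format: methyltransferase activity on a biotin-tagged H3K9 peptide is measured by AlphaScreen, using a rabbit anti-monomethyl-H3K9 antibody with streptavidin donor and anti-IgG acceptor beads. Final levels are 20 nM enzyme, 500 nM peptide, 20 uM SAM; 2 h RT.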
# JMJD2A Tudor inh: inhibitors of human JMJD2A Tudor domain; AlphaScreen JMJD2A-Tudor / H3K4me3 peptide binding; Potency, µM (top dose mostly 114 µM), usual class: inhibitors; 390,000 tested, 4.4% active; AID 504339; note: nearly all actives have a fitted effect of over 50% in size
# A number is an active result; n = inactive; u = inconclusive; x = no result shown; [ ] = another dose, or the depositor's remark. A selection: hits, their analogues and other compounds. The true share with any hit is near 10%. Unless noted, calls come from the whole dose curve; as a rule, active = well fitted inhibition curve with a large enough effect; inconclusive = small, poorly fitted or top-dose-only effect; inactive = no such curve, though single readings can be large or run the other way.
SMILES,HP1b chromo inh,Six1-Eya2 inh,CtBP-E1A blk,BAZ2B inh,G9a block,JMJD2A Tudor inh
COc1ccc(S(=O)(=O)N(c2onc(C)c2Cl)S(=O)(=O)c2ccc(OC)c(OC)c2)cc1OC,n,n,n,79.4µM,u,25.1µM
Cc1cccc(-n2cnc(C(=O)NNC(=S)Nc3ccc(Cl)cc3)c2)n1,n,-90,-88,11µM,8.9µM,35µM
Cc1ccc(-n2c(Cn3nc(C(F)F)cc3C(F)F)n[nH]c2=S)cc1,n,n,n,n,1.12µM,79.4µM
CC1CCCN(c2ccc(C(=O)NCc3ccc4c(c3)OCO4)cc2[N+](=O)[O-])C1 (configuration not stated),u,u,n,u,14µM,u
Cc1cc(N2CCN(C)CC2)nc2ccc(NC(=S)NCCCN3CCN(C)CC3)cc12,n,n,x,n,u,n
O=C(NCCCN1CCOCC1)c1ccc2c(=O)n(Cc3ccc(Cl)cc3)c(=S)[nH]c2c1,n,n,n,n,7.1µM,n
COc1ccc(CNC(=O)Cc2c(C)c3cc4c(C)coc4c(C)c3oc2=O)cc1,n,x,x,n,n,n
CC(=O)CC(=O)Nc1ccc(Nc2ccccc2)cc1,n,n,n,u,71µM,n
O=C(N/N=C/c1ccccc1O)c1cc[n+]([O-])cc1,n,-78,-94,20µM,n,35µM
CN1C(=O)Cc2cc(S(=O)(=O)N3CCOCC3)ccc21,n,n,n,n,40µM,n
N#Cc1cnc(NN)nc1,u,n,n,22µM,50µM,0.79µM
Cc1cc(C)cc(NC(=O)CSc2oc(-c3ccccc3)nc2S(=O)(=O)c2ccccc2)c1,n,x,x,n,n,n
CCn1c(C)cc(/C=C2/NC(=O)N(Cc3ccccc3F)C2=O)c1C,n,n,n,n,n,u
COc1ccc(C(=O)NN2CCOCC2)cc1[N+](=O)[O-],n,n,n,n,x,n
COc1ccc(Cl)cc1NC(=S)Nc1cccc(C)c1,n,n,n,n,n,n
O=C(Cc1ccccc1)Nc1ccnn1C1CCN(Cc2nccs2)CC1,n,n,n,n,n,n
COc1cccc(NC(=O)CN2C(=O)C3(SCC(=O)N3c3cc(C)cc(C)c3)c3ccccc32)c1 (configuration not stated),n,x,x,n,n,n
O=S(=O)(O)c1cc(O)c2cc(Nc3ccccc3)ccc2c1,35µM,n,n,x,x,14µM
COc1ccc(Cl)cc1NC(=O)CN(C)C(=O)CCC(=O)c1cc(C)sc1C,n,n,n,n,n,n
COc1cc(CNC(C)(C)CO)cc(Br)c1OCc1ccccc1,n,n,n,n,n,n
CC(=O)NCc1ccc2[nH]c(C)cc2c1,n,n,n,n,u,n
Nc1ccc(NC(=S)Nc2ccccc2)cc1,n,n,x,n,n[12.7 µM],n
CSc1ccc(CN2CCN(Cc3ccc([N+](=O)[O-])cc3)CC2)cc1,u,u,n,28µM,32µM,u
Cc1cc(F)ccc1NCC(=O)Nc1ccccc1Br,n,n,n,n,50µM,n
O=C(NCc1nnc(SCC(=O)N2CCC(Cc3ccccc3)CC2)o1)c1ccccc1F,n,n,n,n,45µM,n
SMILES,HP1b chromo inh,Six1-Eya2 inh,CtBP-E1A blk,BAZ2B inh,G9a block,JMJD2A Tudor inh
Cc1nc2c(C(=O)NCCC(C)C)c[nH]n2c(=O)c1Cl,n,n,n,n,u,n
O=C(c1ccncc1)N1CCC2(CC1)CCN(c1ccccc1)CC2,x,x,x,x,n[12.7 µM],x
Cn1c(=O)[nH]c(=O)c2c1[nH]c(=S)n2CCCc1ccccc1,10µM,n,n,25.1µM,x,3.16µM
Cc1ccc(C(=O)NC2CCN(S(=O)(=O)c3ccccc3F)CC2)cc1,n,n,n,n,n,n
O=C(O)c1cccc(S(=O)(=O)Nc2cccc3ccccc23)c1,n,n,n,n,40µM,n
CCc1ccc(/C=N/n2c(C3CCCCC3)n[nH]c2=S)cc1,n,n,x,n,31.6µM,u
